PubChem BioAssay AID651660 (Broad Institute, 2012)
Out of some 1,900 compounds screened, about 15 (0.8%) were called active. For the sample, actives were picked, then their nearest neighbours and some compounds at random. Unmarked numbers belong to inactive results.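 Rule for the calls: active = every replicate shows at least 50% inhibition; inconclusive = mean inhibition at least 50% but some replicate below; inactive = the rest.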

Molecular target: DNA repair protein RAD52 homolog (Homo sapiens) (UniProt P43351)
Sequence (P43351 whole entry, looked up): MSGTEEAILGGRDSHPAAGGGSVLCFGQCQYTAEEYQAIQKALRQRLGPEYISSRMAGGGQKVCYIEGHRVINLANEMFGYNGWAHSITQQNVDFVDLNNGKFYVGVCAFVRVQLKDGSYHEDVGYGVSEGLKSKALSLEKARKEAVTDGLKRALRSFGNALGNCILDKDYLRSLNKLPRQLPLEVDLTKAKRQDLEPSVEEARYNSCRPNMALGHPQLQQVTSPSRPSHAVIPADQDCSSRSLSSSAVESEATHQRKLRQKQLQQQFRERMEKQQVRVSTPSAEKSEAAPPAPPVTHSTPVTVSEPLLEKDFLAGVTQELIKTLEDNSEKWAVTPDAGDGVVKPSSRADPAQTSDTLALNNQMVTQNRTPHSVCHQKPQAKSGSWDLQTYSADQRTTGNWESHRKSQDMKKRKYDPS
Assay: inhibition of RAD52-mediated strand annealing – biochemical, FRET, single point, primary screen (AID 651660);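 note: 0% = median of neutral control wells and 100% = median of positive control wells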
Conditions: Recombinant RAD52 ssDNA annealing, FRET fluorescence, 30 min; at 18.7 µM; stronger effect = higher value

| Structure (SMILES) | inhibition |
| --- | --- |
| C[C@H](NC(=O)OC(C)(C)C)C(=O)NCC1CCC(C(=O)O)CC1 (some centres not stated) | -0.108% |
| OC(CCCN1CCCCC1)(c1ccccc1)c1ccccc1 | 10.1% |
| C1CCC(C(CC2CCCCN2)C2CCCCC2)CC1 (configuration not stated) | 62.5% (active) |
| N=C1C(c2ccccc2)=C(O)CN1CCCO | -1.52% |
| CC(C)CC(NC(=O)c1cccc(Cl)c1)C(=O)O (configuration not stated) | -8.58% |
| N/C(=N\OC(=O)/C=C/c1ccccc1)c1ccc(Br)cc1 | -5.01% |
| Cc1ccc2c(c1)c1c3n2CCCN(Cc2ccccc2)C3CCC1 (configuration not stated) | 3.99% |
| O=C1c2cccc3cccc(c23)C(=O)N1c1ccccn1 | -4.1% |
| O=C(Nc1nc2ccccc2s1)c1ccc(F)cc1 | 4.49% |
| NC(N)=N/N=C/c1cccc(Cl)c1Cl | 18.4% |
| CCC(C)NCCOCCOc1ccc(Cl)cc1Br (configuration not stated) | 9.51% |
| CN(Cc1ccccc1)CC(O)COc1ccc(CNCc2cccnc2)cc1 (configuration not stated) | 25.5% |
| CC(=O)C1=C(Nc2ccc(C)cc2)CC(C)(O)C(C(C)=O)C1c1ccco1 (configuration not stated) | -76.2% |
| COc1cccc(CN2C(=O)N(C(C)C)C(N(O)C(=O)NC(C)C)C2(C)C)c1OC (configuration not stated) | 2.14% |
| Cn1c2ccc(CC(=O)O)cc2c2cc(CC(=O)O)ccc21 | -173% |
| Cc1ccc(C2CC(=O)C(C=NCCN3CCN(C(=S)Nc4ccccc4)CC3)=C(O)C2)cc1 (configuration not stated) | 4.06% |
| CN(C)CCCN1c2ccccc2Sc2ccc(Cl)cc21 | 68.5% (active) |
| CN1CCN(CCCN2c3ccccc3Sc3ccc(C(F)(F)F)cc32)CC1 | 67.4% (active) |
| Cc1ccc2c(ccc(=S)n2C)c1 | -5.88% |

| Structure (SMILES) | inhibition |
| --- | --- |
| CCOc1cc2oc(=O)c3c(c2cc1Cl)CCC3 | -1.74% |
| CCN(CC)CCNc1ccc(CO)c2sc3ccccc3c(=O)c12 | 61.5% (active) |
| COc1cc2[nH]c3c(=O)n(CCN4CCOCC4)cnc3c2cc1OC | 1.23% |
| O=c1c(-c2ccc3c(c2)OCCO3)coc2cc(OC3OC(CO)C(O)C(O)C3O)ccc12 (configuration not stated) | 2.13% |
| Cn1c(=O)[nH]c(=O)c2c1ncn2CCN1CCOCC1 | -9.6% |
| CCc1nc2ccccc2c(NC(=O)CN2CC(C)CC(C)C2)c1C (configuration not stated) | -5.82% |
| COc1cc(COc2ccc3c(C)c(Cc4ccccc4)c(=O)oc3c2)cc(OC)c1OC | -0.647% |
| COc1ccc(-c2nc(C)c(C(C)=O)n2O)cc1OC | -4.44% |
| CC1(C)CC(=O)C2=C(C1)c1c(ccc3ccccc13)NC2c1ccco1 (configuration not stated) | -27.1% |
| COc1cc2cc(C(=O)O)n(C)c2c(OC)c1OC | -3.98% |
| CC(C)c1ccccc1OCCNC(=S)NC(=O)c1cccnc1 | -11.8% |
| COc1ccccc1OS(=O)(=O)c1ccc(NC(C)=O)cc1 | 3.22% |
| CCn1c(O)c(/C=C2\C=Nc3ccccc32)sc1=O | 8.58% |
| Cc1oc2cc(O)cc(O)c2c(=O)c1-c1ccc2c(c1)OCCCO2 | 3.6% |
| Cc1ccc2nc(N=C(N)N)nc(C)c2c1 | 66.7% (active) |
| O=C(O)c1ccccc1Nc1cccc(C(F)(F)F)c1 | -6.2% |
| CCN(CC)c1ccc(C2=NNC(=O)CC2C)cc1[N+](=O)[O-] (configuration not stated) | -0.17% |
| Cc1ccc2[nH]c(=O)c(Cc3ccccc3)c(O)c2c1 | -9.59% |
| O=C(/C=C/c1c[nH]c2ccccc12)c1cccc2ccccc12 | -25.7% |

| Structure (SMILES) | inhibition |
| --- | --- |
| CN(C)CCCN1c2ccccc2Sc2ccccc21 | 7.51% |
| COc1ccc(N2C(=O)[C@@H]3Cc4ccccc4CN3C2=O)cc1 | -7.83% |
| CC(C)Oc1ccc(C(CC(=O)O)c2ccc(F)cc2)cc1 (configuration not stated) | -7.3% |
| Cc1nc(-c2coc3c(CN(C)C)c(O)ccc3c2=O)cs1 | 5.53% |
| Cc1nc(NCc2ccco2)c(C#N)c2c1COC(C)(C)C2 | -36.8% |
| CCN(Cc1ccncc1)Cc1nc(Cc2ccccc2Cl)no1 | -13.8% |
| CC/C(=C(\c1ccc(O)cc1)c1ccc(OCCN(C)C)cc1)c1ccccc1 | 76% (active) |
| CNCCCN1c2ccccc2CCc2ccccc21 | -18.4% |
| O=C(c1ccc(O)cc1)c1ccc(O)cc1O | -19.8% |
| C[C@]12CC[C@@H]3c4ccc(O)cc4CC[C@H]3[C@@H]1C[C@@H](O)[C@@H]2O[C@@H]1O[C@H](C(=O)O)[C@@H](O)[C@H](O)[C@H]1O | 5.26% |
| COc1ccc(-c2coc3c(CN4CCOCC4)c(O)ccc3c2=O)cc1 | 7.99% |
| COc1ccc(NC(=O)CC(c2ccccc2)c2ccco2)cc1 (configuration not stated) | -8.33% |
| O=C(COc1ccccc1)Nc1ccc2c(c1)C(=O)N(CC1CCCO1)C2=O (configuration not stated) | -9.17% |
| O=[N+]([O-])c1ccc2cn[nH]c2c1 | -3.19% |
| COc1ccc2[nH]c(CN3CCN(CC(C)C)C(CCO)C3)c(C)c2c1 (configuration not stated) | -14.8% |
| Nc1cccc2nc3ccccc3cc12 | 99.5% (active) |
| Nc1c2c(nc3ccccc13)CCCC2 | 18.1% |
| O=C(CSCc1ccccc1)NCCCN1CCOCC1 | 7.56% |
| O=C(CS(=O)(=O)c1ccccc1)c1ccc2c(c1)OCCO2 | -0.895% |
